Source: ChEMBL document CHEMBL3988442, “University of Dundee, Small-Polar-MMV Screening Library” (2021)

Each molecule was assayed against Chromo domain-containing protein 1 (Saccharomyces cerevisiae (strain ATCC 204508 / S288c) (Baker's yeast)) (UniProt P32657) (assay: ScCHD-1 Enzyme Inhibition Assay). Conditions: 30 µM.
Chain of Chromo domain-containing protein 1 (Saccharomyces cerevisiae (strain ATCC 204508 / S288c) (Baker's yeast)) (P32657 whole entry, the tested form may be a part): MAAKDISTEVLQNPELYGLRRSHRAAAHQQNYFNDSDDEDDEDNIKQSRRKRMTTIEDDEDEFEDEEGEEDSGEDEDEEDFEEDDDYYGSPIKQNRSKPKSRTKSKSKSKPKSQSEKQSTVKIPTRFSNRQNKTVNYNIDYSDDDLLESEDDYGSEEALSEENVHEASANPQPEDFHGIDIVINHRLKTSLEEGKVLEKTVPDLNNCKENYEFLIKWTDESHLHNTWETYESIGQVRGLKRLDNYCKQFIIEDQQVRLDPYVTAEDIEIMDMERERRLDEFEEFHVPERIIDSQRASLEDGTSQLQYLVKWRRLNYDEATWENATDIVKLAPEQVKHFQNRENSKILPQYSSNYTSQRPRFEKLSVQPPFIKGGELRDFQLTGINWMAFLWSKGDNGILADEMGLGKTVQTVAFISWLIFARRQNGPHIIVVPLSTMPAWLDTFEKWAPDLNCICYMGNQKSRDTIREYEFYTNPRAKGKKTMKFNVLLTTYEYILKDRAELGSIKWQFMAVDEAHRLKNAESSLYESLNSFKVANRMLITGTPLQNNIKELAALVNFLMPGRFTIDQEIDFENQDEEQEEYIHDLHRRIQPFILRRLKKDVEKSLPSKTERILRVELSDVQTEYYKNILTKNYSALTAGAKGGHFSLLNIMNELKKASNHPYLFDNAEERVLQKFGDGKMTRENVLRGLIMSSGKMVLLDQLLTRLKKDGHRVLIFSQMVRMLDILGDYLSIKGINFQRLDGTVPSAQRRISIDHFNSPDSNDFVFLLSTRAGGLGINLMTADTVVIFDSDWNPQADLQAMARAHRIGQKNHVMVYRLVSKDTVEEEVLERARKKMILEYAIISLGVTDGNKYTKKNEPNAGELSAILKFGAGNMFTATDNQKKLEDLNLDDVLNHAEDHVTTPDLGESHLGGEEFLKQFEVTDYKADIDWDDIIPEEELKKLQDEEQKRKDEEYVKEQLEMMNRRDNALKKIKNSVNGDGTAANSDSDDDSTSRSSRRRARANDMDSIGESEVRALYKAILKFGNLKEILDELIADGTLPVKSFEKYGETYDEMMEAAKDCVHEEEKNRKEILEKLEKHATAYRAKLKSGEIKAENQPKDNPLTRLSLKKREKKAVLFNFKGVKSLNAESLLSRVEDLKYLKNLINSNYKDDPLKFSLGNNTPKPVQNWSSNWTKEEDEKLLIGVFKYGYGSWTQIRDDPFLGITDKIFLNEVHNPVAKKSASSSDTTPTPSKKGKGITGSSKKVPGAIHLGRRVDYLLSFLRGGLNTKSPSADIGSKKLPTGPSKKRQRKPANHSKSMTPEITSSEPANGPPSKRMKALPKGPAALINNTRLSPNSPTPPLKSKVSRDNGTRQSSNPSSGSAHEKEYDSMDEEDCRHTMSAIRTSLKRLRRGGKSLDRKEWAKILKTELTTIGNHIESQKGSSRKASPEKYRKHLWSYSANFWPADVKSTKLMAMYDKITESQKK
Assay type: functional
Design: scale not given: in the data most compounds retested in dose-response had high values
CN(C)CC1(O)CCN(S(=O)(=O)c2ccc(F)cc2)C1 (stereo not given) showed a Percent Effect of 65.3%.
CCc1noc(C(C)N2CCN(Cc3nc(C)c(C)o3)CC2)n1 (stereo not given) gave a Percent Effect of 2.3%.
With CS(=O)(=O)CCC(=O)NC1(c2cccc(Br)c2)CC1 the Percent Effect was -3.61%.
Fc1cccc(CN2CCC(c3n[nH]c4ncccc34)CC2)c1F gave a Percent Effect of -10.6%.
With CN(C)C(=O)CN1CCC2(CCN(Cc3nccs3)CC2)C1=O the Percent Effect was -7.73%.
Work on CCc1nnc2n1CCN(C(=O)C(C)COCc1ccccc1)C2 (stereo not given) yielded a Percent Effect of -2.72%.
Cc1ccc(N2CC3(COCCN(Cc4cccnc4)C3)OCC2=O)s1 (stereo not given) gave a Percent Effect of -1.59%.
With Cc1nc(C)n(CC2CN(Cc3cccnc3)CCO2)n1 (stereo not given) the Percent Effect was -5.32%.
Work on COc1ccc(C2=CCN(C(=O)CN(C)CC(C)C#N)CC2)cc1 (stereo not given) yielded a Percent Effect of -8.15%.
In the case of CC(NC(=O)Cn1cccn1)c1ccc2c(c1)OCCCO2 (stereo not given), the Percent Effect is reported as -16.5%.
Work on CCn1cnnc1CNC(=O)N1CCN(Cc2ccccc2)CC1 yielded a Percent Effect of -22.4%.
NC(=O)Nc1cccc(Oc2ccccn2)c1 was tested, and the Percent Effect was -0.275%.
Molecule Cc1ccc(CN(Cc2ccccn2)C2CC(C)(C)NC(C)(C)C2)s1 has a Percent Effect of -9.63%.
CC(C)c1nccn1CCCNC(=O)c1ccc(-c2cncnc2)nc1 gave a Percent Effect of -5.5%.
Work on Cc1nc(CN2CCN(CC(=O)Nc3c(C)cccc3C)CC2)no1 yielded a Percent Effect of -17.5%.
c1cnn(Cc2nnc(C3CCN(C4CCOCC4)CC3)n2C2CC2)c1 gave a Percent Effect of 103%.
In the case of CCc1noc(CN2CCCC2c2noc(C3CC3)n2)n1 (stereo not given), the Percent Effect is reported as -9.57%.
Molecule Fc1ccc(OCCCN2CCOC(Cn3cncn3)C2)cc1 (stereo not given) has a Percent Effect of -15.5%.
CS(=O)(=O)NCCCN1CCCCC1c1cc2ccccc2[nH]1 (stereo not given) was tested, and the Percent Effect was -7.23%.
CCC1=N[C@@]2(CC[C@@H]3CN(Cc4ccc(Cl)cc4)C[C@@H]32)C(=O)N1 was tested, and the Percent Effect was 0.0576%.
